PubChem BioAssay (NCI)
Compounds without any hit were thinned out: in the full panel of roughly 79,000, 15% have a hit. Cut-off read from the data, not from the text of the source: active = growth inhibition above about 70%; inactive = the rest.

How the values were obtained:
[1] = NCI Yeast Anticancer Drug Screen. Data for the rad50 strain (AID 155);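 note: 0% = growth of vehicle-only cultures of the same strain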; details: S. cerevisiae rad50 strain growth inhibition; at 50.0 µM; active compounds read high
Outline: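 Cells are treated with compound, grown, and their growth is then scored against vehicle-only cultures of the same repair-deficient yeast strain.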

[2] = NCI Yeast Anticancer Drug Screen. Data for the mec2-1 strain (AID 157); details: S. cerevisiae mec2-1 strain, at 50.0 µM, active compounds read high
Outline: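 Test agents were screened against the mec2-1 yeast strain, with defined DNA repair or cell cycle alteration. Growth was scored as inhibition against vehicle-only controls.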

[3] = NCI Yeast Anticancer Drug Screen. Data for the sgs1 mgt1 strain (AID 161);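 note: 0% = growth of cultures given vehicle only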; details: S. cerevisiae sgs1 mgt1 strain, at 50.0 µM, active compounds read high
Outline: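 Mutant yeast exposed to compound; growth scored against vehicle-only wells.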

[4] = NCI Yeast Anticancer Drug Screen. Data for the cln2 rad14 strain (AID 165);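 note: 0% = growth equal to vehicle treated cultures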; details: S. cerevisiae cln2 rad14 strain, at 50.0 µM, active compounds read high
Outline: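 Growth of compound-exposed yeast (cln2 rad14 genotype) measured and expressed as inhibition relative to vehicle.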

[5] = NCI Yeast Anticancer Drug Screen. Data for the bub3 strain (AID 167); details: S. cerevisiae bub3 mutant strain, at 50.0 µM, active compounds read high
Outline: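 Part of a panel of yeast mutants defective in DNA damage repair or cell cycle regulation. Each strain is grown with compound, and inhibition is calculated relative to solvent-treated cultures.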

[6] = NCI Yeast Anticancer Drug Screen. Data for the mlh1 rad18 strain (AID 175); details: S. cerevisiae mlh1 rad18 strain growth inhibition; at 50.0 µM; active compounds read high
Outline: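 In this whole-cell yeast screen, a strain with altered DNA damage repair is challenged with compound, and its growth is measured against matched vehicle-treated controls.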

Measured: growth inhibition

O=C1S/C(=C2\C(=O)N(CN3CCCCC3)c3ccccc32)C(=O)N1CN1CCCCC1
inactive: [1] 26.6% | [2] -13.1% | [3] -3.85% | [4] 4.65% | [5] -1.1% | [6] 31.1%

COc1cc2c(c3[nH]cc(C(=O)O)c(=O)c13)NC(=O)CS2
inactive: [1] -47.1% | [2] -87.8% | [3] -16.9% | [4] -32.4% | [5] -2.85% | [6] -29.4%

CC(C)(C)OC(=O)c1cccc(C(=O)OC(C)(C)C)c1
inactive: [1] 0.6% | [2] 41.6% | [3] 32.2% | [4] -9.7% | [5] 39.1% | [6] 17.3%

CSc1nc(N(C)C)c2[nH]ncc2n1
inactive: [1] 5.25% | [2] -0.5% | [3] -3.6% | [4] -10.6% | [5] 19.7% | [6] 3.25%

CN(C)CCNC(=O)c1cccc(N(C)C(=O)c2ccccc2)c1[N+](=O)[O-]
inactive: [1] 6.65% | [2] -9.45% | [3] 6.5% | [4] 17.6% | [5] 7.05% | [6] 3.15%

Cc1ccc(N2N=S=CC2=O)cc1
inactive: [1] 40.7% | [2] 11.3% | [3] 37.5% | [4] 13.4% | [5] 20.3% | [6] 34%

OCC1OC(n2c(SCc3ccccc3)nc3ccccc32)C(O)C1O (stereo not given)
inactive: [1] -3.5% | [2] 1.45% | [3] -9.1% | [4] -11.9% | [5] 6.4% | [6] 0.1%

O=C(Nc1ccc([N+](=O)[O-])cc1Cl)OCCc1ccccn1
inactive: [1] 3.25% | [2] 26.9% | [3] 23.6% | [4] -10.6% | [5] 52% | [6] 20.5%

OC1CC2CCCCC2CC1C1CCCCC1 (stereo not given)
inactive: [1] 4.15% | [2] -11.2% | [3] -7.25% | [4] -25.6% | [5] -23.7% | [6] 0.85%

N#CCCN(c1ccc(C=Nc2cccc([N+](=O)[O-])c2)cc1)S(=O)(=O)c1ccccc1
inactive: [1] 0.75% | [2] 5.65% | [3] 14.7% | [4] 8.1% | [5] -1% | [6] 14.4%

O=c1ccn(C2OC(CO)C(O)C2Cl)c(=O)[nH]1 (stereo not given)
inactive: [1] -6.7% | [2] -42.1% | [3] -11.4% | [4] 10.2% | [5] 4.9% | [6] -14.4%

N#Cc1c(O)cc(=O)n2c1[nH]c1ccccc12
inactive: [1] -15.2% | [2] -24.3% | [3] -22% | [4] -10.3% | [5] 10.5% | [6] -4.15%

Cc1ccc(NC(=O)Oc2cc(C)c(Cl)cc2C(C)C)cc1
inactive: [1] -3.9% | [2] 54.2% | [3] 43% | [4] -28.2% | [5] 51.4% | [6] 65%

CC1NCCC(CC(=O)O)C1CC(=O)O (stereo not given)
inactive: [1] -7.55% | [2] -26% | [3] 1.75% | [4] -41.1% | [5] -26.8% | [6] -10.3%

C[N+]1(C)CCC(O)C(c2ccccc2)C1 (stereo not given)
inactive: [1] -8.9% | [2] -0.45% | [3] -3.5% | [4] -22.5% | [5] -8.1% | [6] -0.7%

O=C1CC2(CCc3ccccc32)C(=O)N1CN1CCN(c2ccccn2)CC1 (stereo not given)
inactive: [1] 0.55% | [2] 3.5% | [3] -10% | [4] -9.15% | [5] -1.9% | [6] 18.1%

O=C(Oc1ccccc1)c1ccc(C(=O)Oc2ccccc2)cc1
inactive: [1] 9% | [2] 28.7% | [3] 15.8% | [4] 3.9% | [5] 43.1% | [6] 11.6%

CCCCC(CC)OC(=O)c1cccc(C)c1 (stereo not given)
inactive: [1] 9.15% | [2] 2.25% | [3] 17.8% | [4] -7.4% | [5] -0.05% | [6] 7.1%

CNSC1CCC2(C)C(=CCC3C2CCC2(C)C(C(C)CCCC(C)C)CCC32)C1 (stereo not given)
inactive: [1] -1.3% | [2] 1.7% | [3] -9.6% | [4] -5.05% | [5] -3% | [6] 10%

O=C(C[n+]1ccccc1CCCO)c1ccc(F)cc1
inactive: [1] 3.55% | [2] -19.7% | [3] 4.6% | [4] 28.3% | [5] 3% | [6] 8.45%

CCCCCCCCCC(O)CCCC(O)C(O)CCCCCCC(=O)O (stereo not given)
inactive: [1] 13.1% | [2] 15% | [3] 22.7% | [4] 17.5% | [5] -3.05% | [6] 37.6%

COC(=O)C1=CO[C@@H](C)[C@@H]2Cn3ccc4c5ccccc5nc-4c3C[C@H]12
inactive: [1] 2.4% | [2] -17.4% | [3] 14% | [4] 4.5% | [5] -3.9% | [6] 1.4%

COC(=O)[C@]12CCC(C)[C@H](C)[C@H]1C1=CCC3[C@@]4(C)CC[C@H](OC(C)=O)C(C)(C)C4CC[C@@]3(C)C1(C)C(O)C2 (stereo not given in full)
inactive: [1] 23.1% | [2] -22.5% | [3] -8.45% | [4] 8.5% | [5] -0.4% | [6] 21.9%

CC(=O)OC1CCC2(C)C(CCC3C2CCC2(C)C3CC3OC(CCC(C)CO)C(C)C32)C1 (stereo not given)
inactive: [1] 14.8% | [2] 8.55% | [3] -0.45% | [4] 19.6% | [5] -0.75% | [6] 10.1%

COC1=C2CC(C)CC(OC)C(O)C(C)/C=C(\C)C(OC(N)=O)C(OC)/C=C\C=C(/C)C(=O)NC(=C(C=NC(C)(C)C)C1=O)C2=O (stereo not given)
inactive: [1] 9.15% | [2] 23.2% | [3] 23.2% | [4] 46.1% | [5] 6.4% | [6] 18.5%

CN(C)c1nc(S(C)(=O)=O)nc2nc(S(C)(=O)=O)[nH]c12
inactive: [1] 2.45% | [2] -19.1% | [3] -4% | [4] -47% | [5] 1.95% | [6] -17.6%

COc1ccc(OC)c(NC(=O)CCC/C(CC(=O)c2ccc(O)c(OC)c2)=N\Nc2ccc([N+](=O)[O-])cc2)c1
inactive: [1] -25.8% | [2] -0.7% | [3] -38.5% | [4] 23.1% | [5] -6% | [6] -25.6%

NC(=O)CCC(Nc1c2ccccc2nc2ccccc12)C(=O)O (stereo not given)
inactive: [1] 23.1% | [2] 3.85% | [3] 15.7% | [4] 28.6% | [5] 1.4% | [6] 48.2%

COc1cc2[nH]c3c(c2cc1OC)CCN[C@@]31CC[C@@]2(CC3c4c(cc(OC)c(O)c42)CCN3C)C[C@@H]1OC (stereo not given in full)
inactive: [1] -14.8% | [2] -23.9% | [3] -37.5% | [4] 1% | [5] -35% | [6] -9.7%

COc1cc(C2C(C(=O)O)=C(CO)Oc3cc4c(cc32)OCO4)cc(OC)c1OC (stereo not given)
inactive: [1] -5.4% | [2] 7.35% | [3] -4.95% | [4] 1.1% | [5] -4.6% | [6] 4.25%

CC(Br)C(=O)NCC(=O)NCC(=O)O (stereo not given)
inactive: [1] 31.9% | [2] -14.9% | [3] -4.2% | [4] 16.4% | [5] 16.9% | [6] -4.75%

CCOCCOCCOCc1nc(C#N)c(N)o1
inactive: [1] -35.6% | [2] -23.3% | [3] -27.8% | [4] -14.8% | [5] -30.5% | [6] -63.4%

CC(=N\N=C(N)N)/C(N=Nc1ccc(S(N)(=O)=O)cc1)=N\N=C(N)N
inactive: [1] -0.75% | [2] 5.55% | [3] 19.4% | [4] -45.6% | [5] -0.55% | [6] 21.3%

CC1(C)C2CCC(CCOC(=O)COc3ccc(Cl)cc3Cl)C1C2 (stereo not given)
inactive: [1] -13% | [2] -5.45% | [3] 1% | [4] -34.8% | [5] 5% | [6] 29%

c1ccc2oc(N3CCN(c4nc5ccccc5o4)CC3)nc2c1
inactive: [1] 4.45% | [2] -0.2% | [3] -9.1% | [4] 5.85% | [5] 12% | [6] -12.2%

O=C(O)CSCc1ccccc1Cl
inactive: [1] 1.6% | [2] -6.05% | [3] -9.5% | [4] 8.25% | [5] -13.1% | [6] -11.1%

CCOC(=O)C12CCC(=O)C=C1[C@@H](C)C(=O)CC2 (stereo not given in full)
inactive: [1] -20.1% | [2] -48.6% | [3] -41.1% | [4] -10.2% | [5] -34.7% | [6] -23.4%

O=C(O)C1CC(Cl)C(Cl)CC1C(=O)O (stereo not given)
inactive: [1] -2.9% | [2] -27.1% | [3] 0.85% | [4] 0.2% | [5] -19.2% | [6] -5.1%

O=C(O)/C=C/c1ccc(OCc2ccccc2)c(OCc2ccccc2)c1
inactive: [1] 0.7% | [2] -11.7% | [3] 7.15% | [4] -10.9% | [5] -8.85% | [6] -6.9%

O=[n+]1c2c(n([O-])c3ccccc31)CCCCC2
inactive: [1] 19.6% | [2] -12.7% | [3] -1.9% | [4] -32.5% | [5] -8.35% | [6] -2.85%
